# From PubChem BioAssay AID588778 (Southern Research Institute, 2011)
# Fewer than 10 of roughly 10,000 compounds were called active. How the calls were made is not given here. Only a sample is shown.
# Test: Vibrio cholerae motility inhibitors, OD read-out (AID 588778)
# Settings: stronger effect = higher value
# [1] = measured here: bacterial viability at 10 ug/mL
Structure (SMILES),inhibition (concentration not given here),inhibition [1]
COc1ccc(C2/C(=C(\O)c3ccc(C)cc3)C(=O)C(=O)N2c2ncc(S(=O)(=O)c3ccc([N+](=O)[O-])cc3)s2)cc1 (configuration not stated),-0.505% (inactive),-2.23%
Cc1cc(NC(=O)CC2C(=O)N(c3ccccc3)C(=S)N2CCc2ccc(F)cc2)no1 (configuration not stated),13.3% (inactive),9.96%
Cc1ccc(NNC(=O)C(c2ccccc2)c2ccccc2)cc1,7.31% (inactive),10%
Cc1ccc(CN2CC(C(=O)O)CC2=O)cc1 (configuration not stated),14.2% (inactive),-5.3%
Cc1ccccc1NC(=O)NNc1ccc(F)cc1,15.9% (inactive),1.32%
CCOC(=O)c1sc(NC(=O)COc2ccc(Cl)cc2Cl)cc1C,19.1% (inactive),13.9%
CCOc1ccc2nc(SCC(=O)Nc3ccc4c(c3)OCO4)[nH]c2c1,4.79% (inactive),2.6%
Cn1cc(C2CC(=O)N(c3c(Cl)cccc3Cl)C2=O)c2ccccc21 (configuration not stated),-0.44% (inactive),3.05%
CC12CCC(C(=O)NCc3ccc4c(c3)OCO4)(c3nc4ccccc4nc31)C2(C)C (configuration not stated),3.2% (inactive),0.26%
O=[N+]([O-])c1cccc(N2CCOCC2)c1,17.3% (inactive),4.88%
OC(COCc1ccc(Cl)cc1)CN1CCN(c2cccc(Cl)c2)CC1 (configuration not stated),37.3% (inactive),11.7%
COc1ccc(C(=O)CSc2nc(=O)cc(N)n2-c2ccc(C)cc2)cc1OC,-12% (inactive),-11.4%
O=C(CS(=O)(=O)Cc1ccccc1)N1CCN(Cc2ccc3c(c2)OCO3)CC1,12.5% (inactive),2.65%
CN(CCc1ccccn1)S(=O)(=O)c1ccccc1,4.78% (inactive),-3.86%
COc1ccc(C(=O)ON2C(=O)CCC2=O)cc1I,4.65% (inactive),-0.225%
Cc1cc(NC(=O)c2ccccc2Cl)c(OC(=O)c2ccccc2Cl)cc1C,-5.73% (inactive),-9.05%
O=C(Oc1ccccn1)C1COc2ccccc2O1 (configuration not stated),-4.64% (inactive),-1.04%
Cn1nnc2cc(NC(=O)NCc3ccco3)ccc21,9.79% (inactive),6.21%
COc1cc(N2C(=O)c3cccc4c([N+](=O)[O-])ccc(c34)C2=O)ccc1-n1nc(C)cc1C,3.2% (inactive),-0.9%
CC(=O)Nc1sc(/C(C#N)=C/c2ccc(N(C)C)cc2)nc1-c1ccc(C)cc1,2.79% (inactive),-2.29%
O=[N+]([O-])c1ccccc1OCCCNCc1ccco1,11% (inactive),4.43%
CC(C)(C)SCCNC(=S)Nc1ccccc1,32.6% (inactive),4.53%
COC(=O)C1=C(C)N=C2SCCC(=O)N2C1/C=C/c1ccccc1 (configuration not stated),-20.3% (inactive),-9.41%
CCSc1ncc(Cl)c(C(=O)Nc2c(C)n(C)n(-c3ccccc3)c2=O)n1,-0.94% (inactive),-0.4%
CC(=O)N(Cc1cc2ccc(C)cc2[nH]c1=O)c1ccc(C)cc1C,-16.5% (inactive),-2.06%
O=C(O)CCCCN1Cc2ccccc2C1,2.35% (inactive),7.06%
